# Most compounds without a hit are left out; they make up all but 10% or so of the library.
# G9a inh = inhibitors of human histone lysine methyltransferase G9a; Potency, µM (series often up to 102 µM), for the others: at the highest dose activity, negative = inhibition, actives largely listed as inhibitors; G9a H3K9 monomethylation, AlphaScreen, 2 h; AID 504332; Q96KQ7; 350,000 compounds, 8.8% hits; note: % is set by controls: 0 for no effect and ±100 for the full control effect; nearly all actives have a fitted effect of over 75% in size
# Target sequence (Q96KQ7 913-1193 limits assumed): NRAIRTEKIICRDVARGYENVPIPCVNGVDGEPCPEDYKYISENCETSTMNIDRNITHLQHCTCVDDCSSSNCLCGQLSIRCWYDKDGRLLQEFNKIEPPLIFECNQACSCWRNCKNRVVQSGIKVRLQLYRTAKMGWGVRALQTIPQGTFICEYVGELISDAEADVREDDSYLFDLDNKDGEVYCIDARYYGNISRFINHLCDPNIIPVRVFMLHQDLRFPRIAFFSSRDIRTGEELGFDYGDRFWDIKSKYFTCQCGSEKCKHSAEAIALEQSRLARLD
#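 G9a (20 nM) was preincubated 15 min with compound, then reacted 2 h at room temperature with 500 nM biotin-H3K9 peptide and 20 µM SAM. Monomethyl-H3K9 detected by AlphaScreen using anti-H3K9me1 antibody.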
# BAZ2B block = BAZ2B (human) inhibition. Q9UIF8. AlphaScreen BAZ2B-H3K14Ac peptide displacement. AID 504333. Potency, µM (doses to about 114 µM), inactives show at the top dose activity change, negative = inhibition, hits mostly inhibitors. 360,000 compounds, 4.4% hits; note: % is set by controls: 0 for no effect and ±100 for the full control effect; nearly all actives have a fitted effect of over 60% in size
#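 AlphaScreen luminescence quantifies BAZ2B engagement of H3K14Ac peptide; the protein and biotinylated peptide are both at 50 nM final, buffer PBS pH 7.4 with 0.01% Tween-20, all steps at room temperature.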
# JMJD2A Tudor = inhibitors of human JMJD2A Tudor domain; O75164; AlphaScreen JMJD2A-Tudor / H3K4me3 peptide binding; Potency, µM (highest dose often 114 µM), for inactives: at the highest dose activity change, negative = inhibition, actives largely listed as inhibitors; 390,000 compounds, 4.4% hits; note: % is set by controls: 0 for no effect and ±100 for the full control effect; nearly all actives have a fitted effect of over 50% in size
# HP1b chromo inh = blocks HP1-beta chromodomain binding to methylated histone tails; Potency, µM (top dose mostly 114 µM), for the others: at the top dose activity change, negative = inhibition, usual class: inhibitors; P83916; 390,000 compounds, 0.56% hits; AlphaScreen HP1-beta / biotin-H3K9me3 peptide binding; note: nearly all actives have a fitted effect of over 70% in size
# Target sequence (P83916 whole entry, looked up): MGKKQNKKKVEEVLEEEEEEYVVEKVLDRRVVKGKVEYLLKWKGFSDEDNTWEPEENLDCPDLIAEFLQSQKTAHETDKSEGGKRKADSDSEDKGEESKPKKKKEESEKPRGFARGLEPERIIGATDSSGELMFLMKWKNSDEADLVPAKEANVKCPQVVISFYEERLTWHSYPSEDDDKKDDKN
#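 HP1-beta protein (50 nM final) preincubated 30 min at room temperature with biotinylated H3(1-18)K9me3 peptide (50 nM) in PBS pH 7.4, 0.01% Tween-20, then compound added for 30 min. AlphaScreen streptavidin donor/nickel chelate acceptor beads (10 ug/mL final), 30 min dark, luminescence read.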
# GLS inhibitor = glutaminase GLS (human) inhibition; AID 624170; Potency, µM (highest dose often 45.5 µM), without a hit: at the top dose activity change, negative = inhibition, usual class: inhibitors; GLS enzymatic activity, qHTS titration; O94925; 410,000 compounds, 0.21% hits; note: % is set by controls: 0 for no effect and ±100 for the full control effect
#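 Coupled fluorescence readout: glutamate oxidase/HRP/Amplex Red detect glutamate formed by hKGA from L-glutamine (1 mM solution added). Buffer 45 mM KH2PO4 pH 8.2, 0.02% Tween-20; reads at t0 and 30 min RT.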
# The depositor's hits bear a star; ? = inconclusive; / = not tested or not shown; [ ] = dose if it differs, or a comment. Calls come from the whole dose curve; as a rule, active = well fitted curve in the direction sought with a large enough effect; inconclusive = small, poorly fitted or top-dose-only effect, or another doubt; inactive = no such curve, though single readings can be large; an effect the other way counts as inactive or inconclusive. Potency is the fitted concentration of half-maximal effect.
SMILES,G9a inh,BAZ2B block,JMJD2A Tudor,HP1b chromo inh,GLS inhibitor
CCCCN(C)c1c(C)nc2ccc(C(=O)Nc3cc(-c4ccccc4)ccc3OC)cn12,/,/,/,/,12%
Cc1nn(-c2ccc(N3CCOCC3)nn2)c(C)c1CCC(=O)NCc1ccccc1,-9%[59 µM],-38%,-9%,56%,-3%
Cc1cc(-c2ccccc2)c2c(=O)n(-c3ccccc3)[nH]c2n1,11µM*,?,-34%,5%,0%
Cc1ccc(NC(=O)CN2C(=O)/C(=C3\SC(=S)N(C4CCS(=O)(=O)C4)C3=O)c3ccccc32)cc1 (stereo not drawn),50µM*,5%,-13%,-3%,0%
CCCn1c(SCc2nc3sc(C)c(C)c3c(=O)[nH]2)nc2ccccc2c1=O,50µM*,-8%,-13%,24%,0%
Cc1ccc(C(=O)N2NC(c3ccc(F)cc3)C3C(=O)N(c4ccc(C)c(C)c4)C(=O)C32)cc1 (stereo not drawn),56µM*,-9%,-19%,43%,11%
COc1ccc(S(=O)(=O)C(C#N)c2nc3ccccc3nc2N2CCC(C)CC2)cc1 (stereo not drawn),3.2µM*,45µM*,/,/,/
CCOC(=O)C(C)Sc1nc(N2CCOCC2)c2c(c1C#N)CC(C)(C)OC2 (stereo not drawn),/,/,-5%,11%,11%
CCOC(=O)/C(C#N)=C1/CCCCCN1C,-8%,-6%,8%,21%,8%
Cc1cc(NC2CCCCC2)nc(-c2ccccc2O)n1,18µM*,56µM*,7.9µM*,?,1%
CC[C@H](C)[C@@H](CN[C@H](C)CNC)NCCC(c1ccccc1)c1ccccc1,45µM*,-35%,-16%,29%,2%
CCCCCCCC(=O)NNC(=O)c1ccc([N+](=O)[O-])cc1,45%[0.501 µM],-28%[57.1 µM],-15%,6%,9%
CC1(c2cccc(Br)c2)NC(=O)N(CC(=O)c2ccc3c(c2)OCO3)C1=O (stereo not drawn),/,/,/,/,-3%
CCN1CCN(C(=S)c2ccc(Cl)cc2)CC1,?,-1%,79µM*,?,?
CCNc1ncc2nc(-c3ccc(OC)cc3)c(=O)n(Cc3cccc(OC)c3)c2n1,7%[12.7 µM],/,/,/,/
Cc1ccc(OCc2nc(-c3ccc(C(=O)N4CCN(c5ccccc5F)CC4)cc3)oc2C)cc1,?,?,-24%,-10%,-3%
O=c1c2ccccc2nnn1CSc1nnc(Nc2ccccc2)s1,45µM*,-4%,1%,24%,-8%
CC1CCN(S(=O)(=O)c2cc(F)ccc2CN2C(=O)c3cccnc3C2=O)CC1,-2%,56µM*,-2%,56%,-6%
COc1ccc(CNC(=O)CNS(=O)(=O)c2cccc(C#N)c2)cc1OC,50µM*,-15%,-20%,19%,4%
Cc1cccc(S(=O)(=O)Nc2cccc3c2C(=O)c2ccccc2-3)c1,-18%[59 µM],3%,-17%,7%,-7%
COc1ccc(NC(=O)c2sc3nc4c(cc3c2N)CN(C(C)C)CC4)c(OC)c1,11µM*,?,?,-8%,-1%
CO[C@@H]1[C@@H]2OP(=O)(O)OC[C@H]2O[C@H]1n1c(Sc2ccc(Cl)cc2)nc2c(N)ncnc21,21%[59 µM],/,/,/,/
CCc1noc(C)c1C(=O)Nc1cc(S(=O)(=O)N2CCCCC2)ccc1N(C)C,?,6%,-19%,7%,9%
Cc1n[nH]c2c([N+](=O)[O-])c(=O)[nH]c(=O)n12,/,/,?,8%,5%
COc1ccc(CCNC(=O)CS(=O)(=O)c2cn(CC(=O)N3CCOCC3)c3ccccc23)cc1OC,50µM*,/,-19%,26%,-13%
Cc1ccc(-c2cnc3n2CCCCC3)cc1,-1%,-12%,-26%,16%,-3%
Cc1cccc(NC(=O)c2sc3nc4c(cc3c2N)CN(C(C)C)CC4)c1,14µM*,?,50µM*,-19%,3%

# Compound activity (PubChem)
